Here are results for six compounds from PubChem BioAssay (EPA / NIEHS).

Read-out in assay [1]: TIMP metallopeptidase inhibitor 1 (TIMP1), TIMP1 (gene 7076)
The assay can be described thus: BSK_hDFCGF_TIMP1: BioMAP Diversity Plus: hDFCGF Assay for TIMP metallopeptidase inhibitor 1 (TIMP1) Biomarker Activity (AID 2283062). The following applies: primary human foreskin fibroblasts; actives raise or lower the signal. The gist of the method:
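Primary human foreskin fibroblasts in the hDFCGF system were dosed with compound for 24 h, then TIMP-1 was measured by ELISA. Activity was fitted bidirectionally relative to DMSO control; parallel SRB staining assessed cytotoxicity.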

Read-out in assay [2]: Monokine induced gamma interferon (MIG), CXCL9 (gene 4283)
The assay is described as follows: BSK_hDFCGF_MIG: BioMAP Diversity Plus: hDFCGF Assay for Monokine induced gamma interferon (MIG) Biomarker Activity (AID 2283063). The following applies: primary human foreskin fibroblasts; actives raise or lower the signal. The gist of the method: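 ELISA read-out of MIG from primary human dermal fibroblasts 24 h post-dosing. Gain or loss of signal fitted bidirectionally, DMSO as baseline.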

Read-out in assay [3]: Matrix Metallopeptidase 1 (MMP1), MMP1 (gene 4312)
The assay is described as follows: BSK_hDFCGF_MMP1: BioMAP Diversity Plus: hDFCGF Assay for Matrix Metallopeptidase 1 (MMP1) Biomarker Activity (AID 2283064). The following applies: primary human foreskin fibroblasts; actives raise or lower the signal. In short, it runs like this: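 hDFCGF primary fibroblasts (human foreskin); chemical added; 24 h; MMP1 by ELISA; bidirectional fit vs DMSO.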

Read-out in assay [4]: Vascular cell adhesion molecule 1 (VCAM1), VCAM1 (gene 7412)
The assay is described as follows: BSK_hDFCGF_VCAM1: BioMAP Diversity Plus: hDFCGF Assay for Vascular cell adhesion molecule 1 (VCAM1) Biomarker Activity (AID 2283065).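 For AC50: VCAM-1 protein level quantified by ELISA after 24 h chemical exposure.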 The following applies: primary human foreskin fibroblasts; actives raise or lower the signal. In short, it runs like this:
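Primary human foreskin fibroblasts (hDFCGF system) were dosed with chemical and VCAM-1 was measured by ELISA 24 h later. Bidirectional curve fitting used DMSO as negative control and activity baseline.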

Read-out in assay [5]: Plasminogen activator inhibitor-1 (PAI1), SERPINE1 (gene 5054)
The assay can be described thus: BSK_hDFCGF_PAI1: BioMAP Diversity Plus: hDFCGF Assay for Plasminogen activator inhibitor-1 (PAI1) Biomarker Activity (AID 2283066). The following applies: primary human foreskin fibroblasts; actives raise or lower the signal. The gist of the method: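 PAI-1 levels, determined by ELISA, served as the endpoint in human foreskin fibroblast cultures exposed to compound for 24 h, with DMSO as baseline.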

Read-out in assay [6]: Intercellular Adhesion Molecule 1 (ICAM1), ICAM1 (gene 3383)
The assay can be described thus: BSK_KF3CT_ICAM1: BioMAP Diversity Plus: KF3CT Assay for Intercellular Adhesion Molecule 1 (ICAM1) Biomarker Activity (AID 2283067). The following applies: primary human keratinocytes with fibroblasts; actives raise or lower the signal. The gist of the method:
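Human keratinocyte plus foreskin fibroblast primary co-culture was exposed to chemical for 24 h. ICAM-1 was then quantified by ELISA, and the data were fit bidirectionally against DMSO as the negative control and baseline.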

Read-out in assay [7]: Interferon-gamma inducible Protein 10 (IP10), CXCL10 (gene 3627)
The assay can be described thus: BSK_KF3CT_IP10: BioMAP Diversity Plus: KF3CT Assay for Interferon-gamma inducible Protein 10 (IP10) Biomarker Activity (AID 2283068). The following applies: primary human keratinocytes with fibroblasts; actives raise or lower the signal. The gist of the method:
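ELISA read-out of IP-10 after 24 h chemical dosing of human skin primary co-culture (keratinocytes, foreskin fibroblasts). Gain or loss of signal relative to DMSO, bidirectional curve fit.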

Assay [8] can be described thus: BSK_KF3CT_SRB: Viability Assessment in the BioMAP Diversity Plus: KF3CT Assay (AID 2283069).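 Note: total protein by sulforhodamine B staining as a cytotoxicity measure; read 24 h after compound addition; fitted for both signal gain and loss against DMSO baseline.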 The following applies: primary human keratinocytes with fibroblasts. In short, it runs like this:
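Keratinocytes co-cultured with foreskin fibroblasts (human primary); chemical added, 24 h; fix 10% TCA, stain 0.1% SRB, A560. Bidirectional fit vs DMSO.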

Read-out in assay [9]: Interleukin-1 alpha (IL1a), IL1A (gene 3552)
The assay is described as follows: BSK_KF3CT_IL1a: BioMAP Diversity Plus: KF3CT Assay for Interleukin-1 alpha (IL1a) Biomarker Activity (AID 2283070). The following applies: primary human keratinocytes with fibroblasts; actives raise or lower the signal. In short, it runs like this:
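Chemicals were dosed onto co-cultured human keratinocytes and foreskin fibroblasts, IL-1a was quantified by ELISA at 24 h, and activity was fitted in both directions relative to DMSO controls.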

Read-out in assay [10]: TIMP metallopeptidase inhibitor 2 (TIMP2), TIMP2 (gene 7077)
The assay can be described thus: BSK_KF3CT_TIMP2: BioMAP Diversity Plus: KF3CT Assay for TIMP metallopeptidase inhibitor 2 (TIMP2) Biomarker Activity (AID 2283071). The following applies: primary human keratinocytes with fibroblasts; actives raise or lower the signal. In short, it runs like this:
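Keratinocyte–fibroblast co-culture, 24 h exposure; TIMP-2 ELISA, DMSO-normalised bidirectional fit. Parallel SRB (0.1%, TCA-fixed, 560 nm) total-protein staining gauges cytotoxicity.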

Read-out in assay [11]: Transforming growth factor beta 1 (TGFb1), TGFB1 (gene 7040)
The assay can be described thus: BSK_KF3CT_TGFb1: BioMAP Diversity Plus: KF3CT Assay for Transforming growth factor beta 1 (TGFb1) Biomarker Activity (AID 2283072). The note with it: primary human keratinocytes with fibroblasts; actives raise or lower the signal. In short, it runs like this:
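Signal changes in either direction, relative to DMSO, define activity here. TGF-b1 is read by ELISA from a human keratinocyte-fibroblast co-culture 24 h post-dose.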

Read-out in assay [12]: C-C motif chemokine 2 (Homo sapiens) (UniProt P13500)
The assay can be described thus: BSK_KF3CT_MCP1: BioMAP Diversity Plus: KF3CT Assay for Monocyte Chemoattractant Protein 1 (MCP1/CCL2) Biomarker Activity (AID 2283073). The note with it: primary human keratinocytes with fibroblasts; actives raise or lower the signal. In short, it runs like this:
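Human keratinocyte plus foreskin fibroblast primary co-culture exposed to chemical for 24 h. MCP-1 levels measured by ELISA. Bidirectional curve fitting relative to DMSO negative control as baseline.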

Read-out in assay [13]: Matrix Metallopeptidase 9 (MMP9), MMP9 (gene 4318)
The assay is described as follows: BSK_KF3CT_MMP9: BioMAP Diversity Plus: KF3CT Assay for Matrix Metallopeptidase 9 (MMP9) Biomarker Activity (AID 2283074).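 For AC50: MMP9 protein level quantified by ELISA in the co-culture.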 The note with it: primary human keratinocytes with fibroblasts; actives raise or lower the signal. In short, it runs like this: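 Human keratinocyte/foreskin fibroblast co-culture; compound added; 24 h; MMP-9 by ELISA; bidirectional fit vs DMSO baseline.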

Read-out in the next assay: CD40, CD40 (gene 958)
The assay is described as follows: BSK_LPS_CD40: BioMAP Diversity Plus: LPS Assay for CD40 Biomarker Activity (AID 2283076). The note with it: primary human HUVEC with PBMC; actives raise or lower the signal. In short, it runs like this: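 Primary human umbilical vein endothelial cells co-cultured with peripheral blood mononuclear cells, LPS-stimulated, were dosed with chemical and read 24 h later. CD40 levels were measured by ELISA and fitted bidirectionally against DMSO as negative control and baseline.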

Read-out in assay [14]: E-selectin (Homo sapiens) (UniProt P16581)
The assay can be described thus: BSK_LPS_Eselectin: BioMAP Diversity Plus: LPS Assay for Eselectin Biomarker Activity (AID 2283077). The note with it: primary human HUVEC with PBMC; actives raise or lower the signal. In short, it runs like this: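 Human umbilical vein endothelial cells co-cultured with peripheral blood mononuclear cells under LPS stimulation; E-selectin measured by ELISA 24 h after chemical dosing. Activity fitted bidirectionally against DMSO as negative control and baseline.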

Read-out in assay [15]: Interleukin-8 (IL8), CXCL8 (gene 3576)
The assay can be described thus: BSK_LPS_IL8: BioMAP Diversity Plus: LPS Assay for Interleukin-8 (IL8) Biomarker Activity (AID 2283078). The following applies: primary human HUVEC with PBMC; actives raise or lower the signal. In short, it runs like this:
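Human umbilical vein endothelial cells co-cultured with PBMC were stimulated with LPS; IL-8 levels were measured by ELISA 24 h after chemical dosing. Activity was fitted bidirectionally against DMSO as negative control and baseline.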

Assay [16] can be described thus: BSK_LPS_SRB: Viability Assessment in the BioMAP Diversity Plus: LPS Assay (AID 2283079).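 Note: total protein by sulforhodamine B absorbance as a cytotoxicity measure; measured one day after compound addition; fitted in both directions against DMSO so loss or gain of signal counts.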 The following applies: primary human HUVEC with PBMC. The gist of the method: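 Human umbilical vein endothelial cells co-cultured with PBMC (LPS system) were dosed for 24 h. Total protein was stained with 0.1% sulforhodamine B after 10% TCA fixation, read at 560 nm, and fitted bidirectionally against DMSO baseline.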

Read-out in assay [17]: Monocyte Chemoattractant Protein-1 (MCP1), CCL2 (gene 6347)
The assay is described as follows: BSK_LPS_MCP1: BioMAP Diversity Plus: LPS Assay for Monocyte Chemoattractant Protein-1 (MCP1) Biomarker Activity (AID 2283081). The note with it: primary human HUVEC with PBMC; actives raise or lower the signal. In short, it runs like this: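 HUVEC plus PBMC co-culture (human primary cells, LPS system) exposed to test chemical for 24 h; MCP-1 measured by ELISA. Bidirectional curve fitting against DMSO baseline; parallel SRB total-protein staining flags overt cytotoxicity.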

Read-out in assay [18]: urokinase plasminogen activator (uPA), PLAU (gene 5328)
The assay can be described thus: BSK_KF3CT_uPA: BioMAP Diversity Plus: KF3CT Assay for urokinase plasminogen activator (uPA) Biomarker Activity (AID 2283075). The note with it: primary human keratinocytes with fibroblasts; actives raise or lower the signal. In short, it runs like this: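 ELISA readout of uPA, analyzed for signal gain or loss relative to DMSO, from a human primary keratinocyte–foreskin fibroblast co-culture measured 24 h after chemical treatment.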

Read-out in assay [19]: Interleukin-1 alpha (IL1a), IL1A (gene 3552)
The assay is described as follows: BSK_LPS_IL1a: BioMAP Diversity Plus: LPS Assay for Interleukin-1 alpha (IL1a) Biomarker Activity (AID 2283080). The following applies: primary human HUVEC with PBMC; actives raise or lower the signal. In short, it runs like this:
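Human umbilical vein endothelial cells co-cultured with peripheral blood mononuclear cells were LPS-stimulated and exposed to test chemicals for 24 h. IL-1 alpha was quantified by ELISA, with bidirectional curve fitting against DMSO as the negative control and baseline.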

Calls of active or inactive are those of the source. Rule for the calls: active = hit-call score of the fitted dose curve at least 0.9, where 1 is the maximum; inactive = score below 0.9.

Sequence of E-selectin (Homo sapiens) (P16581 whole entry, looked up): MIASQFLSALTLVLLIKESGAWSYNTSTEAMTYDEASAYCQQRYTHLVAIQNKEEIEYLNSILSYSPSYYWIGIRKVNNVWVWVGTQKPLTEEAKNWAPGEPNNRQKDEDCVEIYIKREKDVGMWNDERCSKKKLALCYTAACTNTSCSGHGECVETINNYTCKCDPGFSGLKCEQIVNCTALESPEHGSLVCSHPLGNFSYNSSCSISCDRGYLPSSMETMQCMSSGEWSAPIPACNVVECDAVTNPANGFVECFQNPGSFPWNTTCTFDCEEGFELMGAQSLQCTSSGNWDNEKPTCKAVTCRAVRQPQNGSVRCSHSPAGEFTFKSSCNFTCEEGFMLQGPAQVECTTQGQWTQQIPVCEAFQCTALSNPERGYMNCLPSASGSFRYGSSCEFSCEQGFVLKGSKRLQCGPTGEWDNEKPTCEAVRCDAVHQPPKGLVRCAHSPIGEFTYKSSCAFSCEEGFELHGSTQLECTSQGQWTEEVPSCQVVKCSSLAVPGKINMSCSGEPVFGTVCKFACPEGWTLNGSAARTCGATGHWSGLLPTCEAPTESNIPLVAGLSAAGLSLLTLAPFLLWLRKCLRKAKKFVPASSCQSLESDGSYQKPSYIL

`Clc1cc(Cl)c2c(c1)N=C1CCCCCN1C2`: the result in assay [1], in assay [2], in assay [3], in [4], in assay [5] and in assay [6] was inactive. For the same compound, the result in [7], in [8], in [9], in assay [10], in assay [11] and in assay [12] was inactive. Moreover, the outcome in assay [13] is “inactive”; in the assay with CD40, CD40 (gene 958) it was “inactive”; in assay [14], “inactive”; in assay [15] it was “inactive”; in assay [16] it was “inactive”; in assay [17], “inactive”.

With `O=c1ccc2ccccc2o1`, the result in assay [1], in assay [2], in assay [3], in assay [4], in assay [5] and in assay [6] was inactive. In addition, the outcome in assay [7], in assay [8], in [9], in [10], in assay [11] and in assay [12] was inactive. Besides, the outcome in assay [13] is “inactive”; in the assay with CD40, CD40 (gene 958), “inactive”; in assay [14], “inactive”; in assay [15] it was “inactive”; in [16], “inactive”; in assay [17], “inactive”.

`O=C=NCCCCCCN=C=O`: the result in assay [1], in assay [2], in assay [3], in assay [4], in assay [5] and in assay [6] was inactive. Besides, the result in assay [7], in [8], in assay [9], in assay [11], in assay [12] and in [13] was inactive. Moreover, the outcome in assay [18] is “inactive”; with CD40, CD40 (gene 958), “inactive”; in assay [14], “inactive”; in assay [15], “inactive”; in [16], “inactive”; in assay [19], “inactive”. Also, the result in [17] was inactive.

On to `CCCCOC(=O)CC(CC(=O)OCCCC)(OC(C)=O)C(=O)OCCCC`, for which the outcome in assay [1], in assay [2], in assay [3], in [4], in assay [5] and in assay [6] was inactive. Further, the outcome in [7], in assay [8], in [9], in assay [10], in assay [11] and in assay [12] was inactive. Besides, the outcome is “inactive” in assay [13]; “inactive” with CD40, CD40 (gene 958); “inactive” in assay [14]; “inactive” in assay [15]; “inactive” in assay [16]; “inactive” in assay [17].

For `O=CCCCC=O`, the AC50 in assay [1] was 13.9 µM (active); in assay [2], 32.4 µM (active); in assay [3] it was 31.6 µM (active); in assay [4] it was 20.7 µM (active); in assay [5], 34 µM (active); in assay [6], 33.6 µM (active). Also, the AC50 in assay [7] is 33 µM (active); in assay [8], 34.1 µM (active); in [9], 31.2 µM (active); in assay [10], 26.2 µM (active); in assay [11] it was 29.6 µM (active); in assay [12], 32 µM (active). Also, in [13], the half-maximal activity concentration (AC50) is 24.9 µM (active). The outcome was “inactive” in the assay with CD40, CD40 (gene 958); “inactive” in assay [14]; “inactive” in assay [15]; “inactive” in [16]; “inactive” in assay [17].

Consider `c1ccc2n[nH]nc2c1`, for which the result in assay [1], in assay [2], in [3], in [4], in assay [5] and in assay [6] was inactive. Moreover, the outcome in assay [7], in assay [8], in [9], in assay [10], in assay [11] and in assay [12] was inactive. Also, the outcome was “inactive” in assay [13]; “inactive” with CD40, CD40 (gene 958); “inactive” in assay [14]; “inactive” in [15]; “inactive” in [16]; “inactive” in [17].

A word on the AC50: it is the midpoint of the concentration-response curve, whichever way the signal moves.
